Laboratory results published in PubChem BioAssay AID1159580 (chemical genetic matrix, 2015).
Values joined by “and” are separate entries in the source; they are usually repeats but may differ in a detail not shown here. Equal values may be shown once. The whole screen tested about 5,500 compounds, of which about 2,000 (36%) were called active. About 18% were inconclusive and are not listed. No stated cut-off is given here; in the data, active means normalized growth mostly below about 0.91 (no sharp cut-off); inconclusive means no clear call, values can overlap the other calls; inactive means mostly above about 0.92. Some of the results follow.

Test: chemical genetic growth profiling, strain panel (AID 1159580);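 further: tested at 20 µM; growth read once vehicle control cultures reached saturation at 30 °C; 1 = growth at the plate median or of vehicle wells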
Settings: S. cerevisiae deletion strains, growth OD

Measured: normalized growth

O=c1cc(-c2ccc(O)cc2)oc2cc(O[C@@H]3O[C@H](CO)[C@@H](O)[C@H](O)[C@H]3O[C@@H]3OC[C@](O)(CO)[C@H]3O)cc(O)c12
inactive: locus YAL013W, strain DEP1, stronger effect = lower value 1.01 | locus YAL021C, strain ccr4, stronger effect = lower value 0.998 | locus YAL026C, strain drs2, stronger effect = lower value 1 | locus YAL030W, strain snc1, stronger effect = lower value 1 | locus YBL061C, strain skt5, stronger effect = lower value 1.02 | locus YBR009C, strain hhf1, stronger effect = lower value 1.01 | locus YBR021W, strain FUR4, stronger effect = lower value 0.99 | locus YBR023C, strain chs3, stronger effect = lower value 1.01 | locus YBR171W, strain sec66, stronger effect = lower value 0.982 | locus YBR229C, strain ROT2, stronger effect = lower value 1.01 | locus YBR231C, strain swc5, stronger effect = lower value 1.01 | locus YBR279W, strain paf1, stronger effect = lower value 1.01 | locus YCL011C, strain gbp2, stronger effect = lower value 1.01 | locus YCL016C, strain dcc1, stronger effect = lower value 1 | locus YCL029C, strain bik1, stronger effect = lower value 0.985 | locus YCL061C, strain MRC1, stronger effect = lower value 1.01 | locus YCL069W, strain vba3, stronger effect = lower value 0.994 | locus YCR088W, strain abp1, stronger effect = lower value 0.998 | locus YDL005C, strain med2, stronger effect = lower value 1 | locus YDL035C, strain GPR1, stronger effect = lower value 1.01 | locus YDL040C, strain nat1, stronger effect = lower value 0.997 | locus YDL074C, strain BRE1, stronger effect = lower value 1.02 | locus YDL101C, strain DUN1, stronger effect = lower value 1.02 | locus YDL134C, strain PPH21, stronger effect = lower value 1.03 | locus YDL185W, strain tfp1, stronger effect = lower value 0.981 | locus YDL192W, strain arf1, stronger effect = lower value 0.998 | locus YDR001C, strain nth1, stronger effect = lower value 1 | locus YDR069C, strain doa4, stronger effect = lower value 1.01 | locus YDR101C, strain arx1, stronger effect = lower value 0.963 | locus YDR137W, strain rgp1, stronger effect = lower value 1.01 | locus YDR159W, strain sac3, stronger effect = lower value 1.01 | locus YDR162C, strain NBP2, stronger effect = lower value 1.03 | locus YDR195W, strain ref2 0.991 | locus YDR297W, strain sur2, stronger effect = lower value 1.01 | locus YDR318W, strain mcm21, stronger effect = lower value 1.01 | locus YDR334W, strain swr1, stronger effect = lower value 1.01 | locus YDR335W, strain msn5, stronger effect = lower value 1.01 | locus YDR388W, stronger effect = lower value 0.981 | locus YDR392W, strain spt3, stronger effect = lower value 1.01 | locus YDR502C, strain sam2, stronger effect = lower value 0.993 | locus YEL003W, strain gim4, stronger effect = lower value 1.01 | locus YEL037C, strain rad23, stronger effect = lower value 0.999 | locus YEL061C, strain CIN8 (second series), stronger effect = lower value 1 | locus YEL061C, strain CIN8, stronger effect = lower value 1.01 | locus YER015W, strain faa2, stronger effect = lower value 1.01 | locus YER016W, strain bim1, stronger effect = lower value 1.01 | locus YER110C, stronger effect = lower value 0.984 | locus YER111C, strain swi4, stronger effect = lower value 1 | locus YER155C, strain BEM2 (second series), stronger effect = lower value 1.02 | locus YER155C, strain BEM2, stronger effect = lower value 1.01 | locus YER167W, strain BCK2, stronger effect = lower value 1.01 | locus YFR010W, strain ubp6, stronger effect = lower value 1.02 | locus YGL078C, strain dbp3, stronger effect = lower value 0.997 | locus YGL086W, strain mad1, stronger effect = lower value 0.984 | locus YGL167C, strain pmr1, stronger effect = lower value 1.01 | locus YGL173C, strain kem1, stronger effect = lower value 1.02 | locus YGL227W, strain vid30, stronger effect = lower value 0.994 | locus YGL240W, strain doc1, stronger effect = lower value 1.01 | locus YGL248W, strain PDE1, stronger effect = lower value 1.05 | locus YGL253W, strain hxk2, stronger effect = lower value 0.998 | locus YGR135W, strain pre9, stronger effect = lower value 0.989 | locus YGR252W, strain gcn5, stronger effect = lower value 1.04 | locus YHR013C, strain ard1, stronger effect = lower value 0.988 | locus YHR027C, strain rpn1, stronger effect = lower value 1.01 | locus YHR030C, strain SLT2, stronger effect = lower value 1.01 and 0.992 | locus YHR079C, strain IRE1 (second series), stronger effect = lower value 0.982 | locus YHR079C, strain IRE1, stronger effect = lower value 0.983 | locus YHR094C, strain hxt1, stronger effect = lower value 0.984 | locus YHR129C, strain ARP1, stronger effect = lower value 1.01 | locus YHR142W, strain chs7, stronger effect = lower value 1.01 | locus YHR200W, strain rpn10, stronger effect = lower value 0.995 | locus YIL066C, strain RNR3, stronger effect = lower value 1.02 | locus YIL073C, strain SPO22, stronger effect = lower value 1.01 | locus YIL125W, strain kgd1, stronger effect = lower value 0.989 | locus YIR030C, strain dcg1, stronger effect = lower value 1 | locus YJL092W, strain hpr5, stronger effect = lower value 1 | locus YJL095W, strain BCK1 (second series), stronger effect = lower value 1.01 | locus YJL095W, strain BCK1, stronger effect = lower value 1.06 and 1.01 | locus YJL115W, strain asf1, stronger effect = lower value 0.99 | locus YJL129C, strain trk1, stronger effect = lower value 0.998 | locus YJL134W, strain LCB3, stronger effect = lower value 1.01 | locus YJL154C, strain vps35, stronger effect = lower value 1 | locus YJL164C, strain tpk1, stronger effect = lower value 1.02 | locus YJL166W, strain qcr8, stronger effect = lower value 1.01 | locus YJL168C, strain set2, stronger effect = lower value 0.994 | locus YJL187C, strain SWE1 (second series), stronger effect = lower value 1.02 | locus YJL187C, strain SWE1, stronger effect = lower value 1.01 | locus YJR043C, strain POL32, stronger effect = lower value 1.03 | locus YJR066W, strain TOR1, stronger effect = lower value 0.982
